The target in assay [1] is Cellular tumor antigen p53 (Homo sapiens) (UniProt P04637). As to the kind of experiment: Primary qHTS for small molecule compounds that upregulate eGFP-tagged delta133p53alpha (in N-terminal) cells. (AID 2060322). Also: nearly all actives have a fitted effect of over 75% in size. Also: potency is read from the fitted curve at half-maximal effect.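 As to activation: series mostly up to about 56 µM; 0% = DMSO vehicle and 100% = reference activator.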 Particulars: NCI-H358 eGFP-delta133p53alpha fluorescence, 24 h; activation: stronger effect = higher value. Put shortly:
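NCI-H358 cells pre-induced 24 h with 10 ng/ml doxycycline to express N-terminal eGFP-delta133p53alpha, then dosed 24 h at 37C without doxycycline; fixed, Hoechst-stained, GFP intensity by laser scanning cytometry, normalized to DMSO (0%) and 57.5 uM 5-azacytidine (100%).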
On the technique in general: qHTS replaces the single test concentration by a dilution series.

The target of assay [2] is Aldehyde dehydrogenase, mitochondrial (Homo sapiens) (UniProt P05091). The assay can be described thus: qHTS for Inhibitors of the Aldehyde Dehydrogenase Family (ALDH2) Primary screen (AID 2061308).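 Also: plate controls were vehicle for no effect and reference inhibitor for full effect; nearly all actives have a fitted effect of over 55% in size.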
Assay [3] has as its target Retinaldehyde dehydrogenase 3 (Homo sapiens) (UniProt P47895). As to the kind of experiment: qHTS for Inhibitors of the Aldehyde Dehydrogenase Family (ALDH1A3) Primary screen (AID 2061315).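 Also: plate controls were DMSO vehicle for no effect and reference inhibitor for full effect.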
Assay [4] in a line: BET inhibitor-based combinations targeting novel dependencies in MECOM-rearranged (r) AML: OCI-AML3 cell line (AID 2202232). Also: nearly all actives have a fitted effect of over 35% in size. Also: potency is read from the fitted curve at half-maximal effect.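 As to viability (% of control): series mostly up to about 46 µM; plate controls were DMSO vehicle wells for no effect and wells without cells for full effect.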 Particulars: Potency: OCI-AML3 viability. Put shortly: (§1)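 Viability of cells (500 per well) is scored by luminescent CellTiter-Glo at 48 hr post-dosing. Eleven-point titrations are normalized to DMSO and empty controls and reduced to AUC values.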
A short description of assay [5]: BET inhibitor-based combinations targeting novel dependencies in MECOM-rearranged (r) AML: MV-4-11 cell line (AID 2202233). Also: nearly all actives have a fitted effect of over 45% in size. Also: potency is read from the fitted curve at half-maximal effect. The essentials:
(§2)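 Using pin-tool transfer, drugs were added in 11 doses to cells (500/well), incubated 48 hr, and assessed with CellTiter-Glo. Z-AUC is a mean-centring transformation applied separately to each screened line.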

A short description of assay [6]: BET inhibitor-based combinations targeting novel dependencies in MECOM-rearranged (r) AML: HNT-34 cell line (AID 2202234). Also: nearly all actives have a fitted effect of over 35% in size. Also: potency is read from the fitted curve at half-maximal effect.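 As to viability (% of control): plate controls were vehicle wells for no effect and cell-free wells for full effect.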 The essentials: as §2
Assay [7] can be described thus: BET inhibitor-based combinations targeting novel dependencies in MECOM-rearranged (r) AML: UCSD-AML1 cell line (AID 2202235). Also: nearly all actives have a fitted effect of over 40% in size. Also: potency is read from the fitted curve at half-maximal effect.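 As to viability (% of control): series mostly up to about 46 µM; plate controls were DMSO vehicle wells for no effect and blank wells for full effect.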 Put shortly: as §2
The nature of assay [8]: BET inhibitor-based combinations targeting novel dependencies in MECOM-rearranged (r) AML: AML-194 cell line (AID 2202237; also: nearly all actives have a fitted effect of over 40% in size; also: potency is read from the fitted curve at half-maximal effect;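 as to viability (% of control): plate controls were vehicle wells for no effect and wells without cells for full effect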). Put shortly:
as §1

The nature of assay [9]: BET inhibitor-based combinations targeting novel dependencies in MECOM-rearranged (r) AML: AML-191 cell line (AID 2202236; also: nearly all actives have a fitted effect of over 35% in size; also: potency is read from the fitted curve at half-maximal effect;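 as to viability (% of control): plate controls were vehicle wells for no effect and wells without cells for full effect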). The essentials:
as §1

Assay [10] is described as follows: BET inhibitor-based combinations targeting novel dependencies in MECOM-rearranged (r) AML: SET-2 cell line (AID 2202231).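 Also: plate controls were DMSO treated cells for no effect and wells without cells for full effect; nearly all actives have a fitted effect of over 35% in size.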 The following applies: SET-2 AML cells viability, CellTiter-Glo luminescence, 48 h; viability: stronger effect = lower value, series mostly up to about 46 µM. Put shortly: as §1
A general note: ATP-based viability assays read luminescence as a measure of living cells.

Several values for one entry are separate records, joined by “and”; a condition that tells them apart may be missing. Equal entries are not always repeated. Records with an inconclusive call do not appear. A number with no mark means an inactive call. Activity calls are given as the source filed them. Calls follow the shape of the dose curve; as a rule, active = well fitted curve in the direction sought with a large enough effect; inconclusive = small, poorly fitted or top-dose-only effect, or another doubt; inactive = no such curve, though single readings can be large; an effect the other way counts as inactive or inconclusive.

Chain of Cellular tumor antigen p53 (Homo sapiens) (P04637 whole entry, looked up): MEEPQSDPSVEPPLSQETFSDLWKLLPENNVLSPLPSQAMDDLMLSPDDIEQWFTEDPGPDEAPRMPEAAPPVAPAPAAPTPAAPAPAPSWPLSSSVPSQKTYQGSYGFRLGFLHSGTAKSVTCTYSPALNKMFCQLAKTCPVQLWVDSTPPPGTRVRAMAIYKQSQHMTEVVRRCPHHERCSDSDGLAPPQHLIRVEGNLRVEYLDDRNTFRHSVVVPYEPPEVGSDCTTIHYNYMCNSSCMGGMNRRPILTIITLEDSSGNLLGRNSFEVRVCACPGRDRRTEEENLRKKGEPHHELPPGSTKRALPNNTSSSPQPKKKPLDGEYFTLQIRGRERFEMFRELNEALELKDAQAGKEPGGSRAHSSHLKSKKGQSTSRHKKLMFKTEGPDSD

With `CCNC(=O)C#Cc1ccc2c(C(=Nc3ccc(CN(C)C)cc3)c3ccccc3)c(O)[nH]c2c1`, the Potency in assay [1] was 13.1 µM (active); in assay [4] it was 0.144 µM (active); in assay [5], 0.0645 µM (active); in [6] it was 0.091 µM (active); in [7], 0.574 µM (active); in assay [8], 0.162 µM (active). Also, the Potency entry in assay [2] and in [3] was “inactive” in each case.

Take `Cc1cc(Nc2cc(N3CCN(C)CC3)nc(Sc3ccc(NC(=O)C4CC4)cc3)n2)n[nH]1`: the activation in [1] is 60.2%. For the same compound, the Potency result in assay [2] and in [3] was “inactive” each time. In addition, the Potency in [4] is 0.662 µM (active); in assay [5] it was 0.132 µM (active); in assay [6], 0.235 µM (active); in assay [7] it was 4.68 µM (active); in assay [9], 0.662 µM (active); in [8], 0.934 µM (active).

On to `Cc1cc(C(C)Nc2ccccc2)c2nc(N3CCOCC3)cc(=O)n2c1` (stereo unspecified), for which the activation in [1] was 9.6% and -9.82%. The Potency entry in [2] and in [3] was “inactive” each time. Further, the Potency in assay [4] is 2.63 µM (active); in assay [5] it was 16.6 µM (active); in assay [6] it was 16.6 µM (active); in [7] it was 16.6 µM (active); in assay [9] it was 18.6 µM (active); in assay [8], 23.5 µM (active).

For `COc1ccc2c(c1)CC[C@@H](CN(C)CC(=O)O)[C@H]2c1ccccc1`, in assay [1], the activation was -11.9%. For the same compound, the Potency result in [2], in [3], in assay [7], in [9] and in assay [8] was “inactive” each time. The viability in assay [10] was 116%.

For `Cc1cccc(-c2[nH]c(CNc3ccccc3F)nc2-c2ccc3ncnn3c2)n1`, the activation in [1] is -27.7%. Besides, the Potency result in assay [2], in assay [3], in [7], in [9] and in assay [8] was “inactive” throughout. Moreover, in [10], the viability is 100%.

With `CO[C@@H]1COCC[C@@H]1N[C@@H]1CC[C@@](C(=O)N2CCc3ncc(C(F)(F)F)cc3C2)(C(C)C)C1`, the activation in assay [1] was -7.67% and -27.6%. The Potency entry in [2], in assay [3], in assay [4], in assay [5], in [6] and in assay [7] was “inactive” each time. For the same compound, in [8], the Potency result was “inactive”.

Regarding `Cn1cc(-c2[nH]c3cc(NC(=O)[C@H](N)C4CCCCC4)cc4c3c2C=NNC4=O)cn1`, the activation in assay [1] was 23.5%. Further, the Potency result in assay [2] and in assay [3] was “inactive” each time. Moreover, the Potency was 5.25 µM (active) in [4], 0.263 µM (active) in [5] and 1.05 µM (active) in assay [7].

As for `C[C@H](c1ccc(F)cc1CCCC(=O)O)N(c1cc(F)ccc1F)S(=O)(=O)c1ccc(Cl)cc1`, the activation in assay [1] is -2.61% and 2.68%. Also, the Potency entry in [2], in [3] and in assay [8] was “inactive” throughout. Besides, in assay [10], the viability was 113%.

For the compound `Nc1ncnc2c1ncn2[C@@H]1O[C@H](CO)C[C@H]1O`, the Potency in assay [1] was 12 µM (active). Also, the Potency entry in assay [2], in assay [3], in assay [4], in [5], in assay [9] and in [8] was “inactive” each time.

For `C[C@@H](c1ccc2nccn2c1)n1nnc2ncc(-c3cnn(C)c3)nc21`, the activation in [1] is 2.86%. Also, the Potency result in assay [2], in assay [3], in assay [7] and in assay [8] was “inactive” each time. The values for the Potency in assay [4] and in assay [9] were 13.2 µM (active) and 20.9 µM (active), respectively.

Take `CN1CCN(C(=O)c2ccc3cc(CCNc4ncnc5ccc(C#N)cc45)ccc3c2)CC1`: the activation in assay [1] was -12.3%. Further, the Potency result in [2] and in assay [3] was “inactive” in each case. In [5], the Potency is 7.42 µM (active).

As to `Cc1csc(-c2nnc(Nc3ccc(Oc4ncccc4-c4ccnc(N)n4)cc3)c3ccccc23)c1`, in assay [1], the activation is 19.6%. Moreover, the Potency entry in assay [2] and in assay [3] was “inactive” in each case. Besides, the Potency is 1.86 µM (active) in [4] and 0.296 µM (active) in [7].

As to `COc1ccc(CCN2CCN(CCCc3ccccc3)CC2)cc1OC`, the activation in assay [1] was 20.6% and -1.43%. In addition, the Potency result in [2], in assay [3], in assay [4], in [6], in assay [7] and in assay [9] was “inactive” throughout. The Potency result in [8] was “inactive”.

Take `CNc1nccc(-c2cccnc2Oc2cc(C(=O)Nc3cccc(C(F)(F)F)c3)ccc2C)n1`: the activation in [1] was -0.576%. In addition, the Potency result in assay [2] and in assay [3] was “inactive” in each case. For the same compound, the Potency in assay [4] is 2.35 µM (active); in assay [5] it was 2.95 µM (active); in assay [7] it was 6.61 µM (active); in assay [8] it was 6.61 µM (active).

For `COc1nccc(-c2c(-c3ccc(F)cc3)ncn2C2CCC(O)CC2)n1` (stereo unspecified), the activation in assay [1] is 22% and -24.1%. Besides, the Potency entry in [2], in assay [3] and in assay [8] was “inactive” throughout. Further, the Potency in assay [4] and in assay [9] was 18.6 µM (active) each time.

For `CN(C)CC(=O)N1CCC(c2ccc(NC(=O)c3ncc(C#N)[nH]3)c(C3=CCCCC3)c2)CC1`, in [1], the activation was -0.715%. In addition, the Potency result in assay [2] and in [3] was “inactive” each time. Also, the Potency in assay [5] is 0.148 µM (active); in assay [6], 10.5 µM (active); in [7], 5.25 µM (active).

Take `Nc1nc(OCc2cc(Br)cs2)c2[nH]cnc2n1`: the activation in assay [1] was -5%. In addition, the Potency result in [2], in assay [3], in assay [7] and in assay [8] was “inactive” each time. For the same compound, the Potency in assay [4] was 9.34 µM (active).

On to `CC1CCC(n2c3cnccc3c3cnc(Nc4ccc5c(n4)CCN(C(=O)CO)C5)nc32)CC1` (stereo unspecified), for which the Potency was 23.9 µM (active) in [1] and 1.21 µM (active) in [8]. In addition, the Potency result in [2] and in [3] was “inactive” throughout. The viability (% of control) is 86.5% [at 8.46 µM] in [4] and 92.3% [at 8.46 µM] in assay [6].

`COc1cc(F)c(F)c(Nc2ccc(I)cc2F)c1NS(=O)(=O)C1(C[C@H](O)CO)CC1`: the activation in assay [1] is 4.11%. The Potency entry in assay [2] and in assay [3] was “inactive” each time. Further, the Potency in assay [4] is 0.166 µM (active); in [6], 1.32 µM (active).

By viability is commonly meant a read-out of living cells in per cent, often relative to untreated cells.

(Values after PubChem BioAssay (NCATS).)
